From ChEMBL document CHEMBL4888484, “Replenishing the malaria drug discovery pipeline: Screening and hit evaluation of the MMV Hit Generation Library 1 (HGL1) against asexual blood stage Plasmodium falciparum ,using a nano luciferase reporter read-out” (2022) come the findings set out here.

Out of some 150,000 compounds screened, about 540 (0.36%) showed an effect of 50% or more. For the sample, strong results were picked, then their nearest neighbours and some compounds at random.

This test relates to Plasmodium falciparum. The test can be described thus: Primary screen in NF54 nanoGlo assay, in single point, at 2uM, 72h; a lower Z score goes with more inhibition. Format: functional, Erythrocyte. Conditions: timepoint 72 hour.
With `O=C(CCn1nc2ccccn2c1=O)Nc1cnccc1Nc1ccc(F)cc1`, the “% Inhibition” value is recorded as -25% and the Z score is 4.76.
The corresponding values for `C#CCCCCC(=O)Nc1ccc(C#N)cn1` are 4% and -0.84.
Regarding `COC[C@@H]1[C@H](C(=O)Nc2cc(OC)ccc2OC)CCC(=O)N1C`, the “% Inhibition” value is listed as -12% and the Z score is recorded as 1.42.
The corresponding values for `COc1ccc(C2N[C@H](C(=O)O)Cc3c2[nH]c2ccccc32)cc1` (stereo partly specified) are -14% and 2.25.
The corresponding values for `C[C@@H](C1CC1)N(C1CC1)S(=O)(=O)c1ccc(F)cc1F` are 84% and -10.78.
Consider `O=C(CCN1C(=O)CCC1=O)Nc1cccc(S(=O)(=O)N2CCCCC2)c1`, for which the “% Inhibition” value is -4% and the Z score was 0.89.
The corresponding values for `Cc1cc(O)nc2ccc(NC(=O)c3cccc(F)c3)cc12` are 5% and -0.52.
Regarding `CC(=O)NC1CCN(Cc2cc(C)nc3ccccc23)CC1`, the “% Inhibition” value was -6% and the Z score was 0.83.
In the case of `NC(=O)N1CCCC(C(=O)N2CCCC2c2ccc(F)c(F)c2)C1` (stereo unspecified), the “% Inhibition” value is on record as 0% and the Z score is given as 0.02.
For `CCn1cncc1CNC1CCN(c2ccc3c(c2)CCC3)CC1`, in that order: -14% and 1.42.
The corresponding values for `Cc1cc(CNC(=O)N[C@@H]2CCc3cc(F)ccc32)on1` are -7% and 0.96.
For the compound `CCc1nc(CCNC(=O)Cc2sc(N)nc2C)no1`, the “% Inhibition” value was -22% and the Z score amounted to 2.33.
With `CCc1onc(C)c1NCc1cnc(C(C)(C)C)s1`, the “% Inhibition” value is 34% and the Z score is recorded as 0.74.
The corresponding values for `Cn1cccc1CN[C@H]1CCOc2ccc(F)cc21` are -10% and 1.36.
Turning to `COc1ccc(-c2cc3nc(C)cc(N4CCC(C(=O)NCc5ccccc5)CC4)n3n2)cc1`, the “% Inhibition” value is reported as 4% and the Z score is on record as -0.42.
The corresponding values for `CN(C)c1ccccc1NC(=O)N[C@H]1CCS(=O)(=O)C1` are -11% and 1.66.
In the case of `CCn1cc(CN2CCN3C(=O)N(c4ccccc4)C(=O)[C@@H]3C2)cn1`, the “% Inhibition” value is reported as -2% and the Z score is listed as 0.24.
For `O=C(CN1C(=O)c2ccccc2C1=O)N1CC(=O)N2CCc3ccccc3[C@@H]2C1`, in that order: 65% and -8.85.
For the compound `CN1CCCN(c2ccc(NC(=O)c3nn(-c4ccccc4)c(=O)c4ccccc34)cc2F)CC1`, the “% Inhibition” value was 82% and the Z score was -6.28.
The corresponding values for `CC(C)c1nnc2c3ccccc3nc(N3CCN(C(=O)c4ccc(Cl)cc4)[C@@H](C)C3)n12` are -1% and 0.12.
For `CC(=O)c1ccccc1C(=O)NCCCc1ncc[nH]1`, in that order: -9% and 1.13.
In the case of `Cc1cccc2c1OCC[C@H]2NC(=O)Cn1cnc2c1CCNC21CCOCC1`, the “% Inhibition” value is given as -5% and the Z score is listed as 0.76.
For `COc1ccc(CCn2c(N)c(-c3nc4ccccc4s3)c3nc(C#N)c(C#N)nc32)cc1OC`, in that order: -5% and 0.86.
The corresponding values for `Cc1ccc(C(=O)Nc2ncn(Cc3c(F)cccc3Cl)n2)cc1` are -15% and 1.74.
Take `Cc1ccc(NC(=O)c2c(C)nc3sc(C(=O)NCc4ccccc4)c(N)c3c2-c2cccnc2)c(C)c1`: the “% Inhibition” value amounted to 21% and the Z score is -3.35.
As for `Cc1ccccc1Cn1cnc2c1c(=O)n(C1CCCC1)c(=O)n2-c1ccccc1`, the “% Inhibition” value is listed as -7% and the Z score came out at 0.85.
For `Fc1ccccc1N1CCN(C2CCN(Cc3ccncc3)CC2)CC1`, in that order: 20% and -2.44.
For `CC(C)c1ccc(-c2nc(CN3CCCCC3)cc(CN3CCCCC3)c2O)cc1`, in that order: 96% and -15.06.
The corresponding values for `Cc1cccc(CN(C(=O)C2CCCC2)c2ccc(CC(=O)NCCN3CCCC3)cc2)c1` are 20% and -2.23.
Regarding `Cc1ccc(Oc2nc(N3CCOCC3)nc3c2CN(S(=O)(=O)c2cccc(Cl)c2)CC3)cc1`, the “% Inhibition” value was determined as 8% and the Z score is recorded as -1.2.
The corresponding values for `Cn1nc(C2CCCC2)cc1NC(=O)c1ccc(OCC(=O)O)cc1` are 1% and -0.23.
For `FC(F)Oc1ccc(-c2c[n+](-c3cccc(C(F)(F)F)c3)c3n2CCCCC3)cc1`, in that order: 39% and -3.9.
The corresponding values for `Oc1cccc(CN2CCC3(CC2)C[C@H](c2ccccc2)CN(C2CC2)C3)c1` are 76% and -2.68.
In the case of `O=S(=O)(CCCOc1ccccc1)NC[C@H]1CCCN1c1ccccc1`, the “% Inhibition” value is recorded as -13% and the Z score turned out to be 2.45.
Regarding `c1ccc2oc(-c3nc(C4CC4)n[nH]3)cc2c1`, the “% Inhibition” value stood at -12% and the Z score is given as 1.37.
As for `O=S(=O)(c1ccc(F)c(Cl)c1)N1CC[C@H](Oc2ccncc2Cl)C1`, the “% Inhibition” value is reported as 72% and the Z score is recorded as -13.57.
For `COCCN(CCOC)C[C@H](O)Cn1c(-c2ccccc2)c(-c2ccccc2)c2cc(C)ccc21`, in that order: 0% and 0.06.
The corresponding values for `CCN(CCN(C)C)C(=O)c1cccc(-c2ccc3nccc(N)c3c2)c1` are 96% and -13.62.
On to `O=S(=O)(c1ccc2c(c1)OCCO2)N1CC[C@H](Oc2ccncc2Cl)C1`, for which the “% Inhibition” value was -7% and the Z score turned out to be 1.4.
For the compound `CCOc1nc(-c2cccc(F)c2)n(-c2ccc(NC(=O)Nc3ccc(F)cc3F)cc2)n1`, the “% Inhibition” value is -9% and the Z score turned out to be 1.18.
For `COc1ccccc1-c1cc2nc(C)cc(N3CCN(Cc4ccccc4)CC3)n2n1`, the “% Inhibition” value is listed as -10% and the Z score is 1.85.
The corresponding values for `CCc1c(C)nn2c(c1C)c(-c1ccccc1)[n+]1c(C)c(CC)c(C)nc21` are 53% and -10.21.
As to `C[C@@H]1CN(c2nc(C(F)F)nc3ccc(F)cc23)C[C@H](C)N1`, the “% Inhibition” value was -4% and the Z score was found to be 0.64.

As a reminder, the % Inhibition is the change of the read-out against control, counted positive when it falls.
